Assay results taken from the supplement of paper PMC12297408.
Structures can show the parent of a compound that is named as a salt. The campaign covered roughly 1,300 compounds. About 40 (3%) showed activity. Only a selection was taken, and actives are over-represented in it overall.

Test system: Plasmodium falciparum NF54/iGP1_RE9H ulg8 stage V gametocytes
Assay: gametocyte viability (luciferase signal relative to DMSO control) (% of DMSO control); higher = less gametocytocidal activity, active = 50 or less
Settings: exposure time: 72 h
In short: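 In 96-well plates holding nanolitre spots of compound (10 mM DMSO stocks), NF54/iGP1_RE9Hulg8 stage V gametocytes from day 12 were added at ~2.5% gametocytemia and 3% hematocrit in medium with 0.5% Albumax II, giving single wells at 10 µM or 1 µM. Incubation lasted 72 h at 37 °C. Each 90 µl sample then received 10 µl D-luciferin (30 mg/ml) before luminescence reading on an IVIS Lumina II, and viability was normalized to the mean of DMSO vehicle wells on the same plate.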

SMILES | gametocyte viability (concentration: 1 µM) | gametocyte viability (concentration: 10 µM)
CC1(O)CCOC(=O)C1 (centres undefined) [Mevalonic-D, L acid lactone] | 86.7 (inactive) | 93.8 (inactive)
COc1cccc(OC)c1C(=O)N[C@@H]1C(=O)N2[C@@H]1SC(C)(C)[C@@H]2C(=O)O [Methicillin sodium] | 83.4 (inactive) | 83.1 (inactive)
O=C1C(=O)c2ccccc2C(O)=C1C1CCC(c2ccc(Cl)cc2)CC1 (centres undefined) [Atovaquone] | 91.4 (inactive) | 99.6 (inactive)
O=C1c2c(O)ccc(O)c2C(=O)c2c(NCCNCCO)ccc(NCCNCCO)c21 [Mitoxantrone dihydrochloride] | 86.2 (inactive) | 12.9 (active)
Fc1ccc(C(c2ccc(F)cc2)N2CCN(C/C=C/c3ccccc3)CC2)cc1 [Flunarizine dihydrochloride] | 81.5 (inactive) | 95.1 (inactive)
N=C(NCCCCCCNC(=N)NC(=N)Nc1ccc(Cl)cc1)NC(=N)Nc1ccc(Cl)cc1 [Chlorhexidine] | 92.1 (inactive) | 1.08 (active)
CN(Cc1cnc2nc(N)nc(N)c2n1)c1ccc(C(=O)N[C@@H](CCC(=O)O)C(=O)O)cc1 [Methotrexate] | 91.4 (inactive) | 87.9 (inactive)
O=C1Cc2cc(CCN3CCN(c4nsc5ccccc45)CC3)c(Cl)cc2N1 [Ziprasidone  Hydrochloride] | 82.9 (inactive) | 71.6 (inactive)
N#CC(c1ccc(Cl)cc1)c1c(Cl)cc(-n2ncc(=O)[nH]c2=O)cc1Cl (centres undefined) [Diclazuril] | 92.9 (inactive) | 91.4 (inactive)
Nc1ccc(S(=O)(=O)Nc2nccs2)cc1 [Sulfathiazole] | 96.7 (inactive) | 91.9 (inactive)
O=c1[nH]c(=O)n(C2CCCO2)cc1F (centres undefined) [Tegafur] | 82.6 (inactive) | 82.6 (inactive)
Cc1c(N(C)C)c(=O)n(-c2ccccc2)n1C [Amidopyrine] | 99 (inactive) | 95.3 (inactive)
CCC1=C(C)CN(C(=O)NCCc2ccc(S(=O)(=O)NC(=O)N[C@H]3CC[C@H](C)CC3)cc2)C1=O [Glimepiride] | 97.7 (inactive) | 101 (inactive)
Cc1c(Cl)cccc1Nc1ccccc1C(=O)O [Tolfenamic acid] | 83.6 (inactive) | 90.8 (inactive)
CC(C(O)c1ccc(O)cc1)N1CCC(Cc2ccccc2)CC1 (centres undefined) [Ifenprodil tartrate] | 81.9 (inactive) | 79.7 (inactive)
CCC(=O)OCC(=O)[C@@]1(OC(=O)CC)[C@H](C)C[C@H]2[C@H]3[C@H]([C@@H](O)C[C@@]21C)[C@@]1(C)C=CC(=O)C=C1C[C@H]3Cl [Alclometasone dipropionate] | 83.6 (inactive) | 78.3 (inactive)
c1coc(CNc2ncnc3nc[nH]c23)c1 [6-Furfurylaminopurine] | 86.5 (inactive) | 75.6 (inactive)
OCCN(CCO)c1nc(N2CCCCC2)c2nc(N(CCO)CCO)nc(N3CCCCC3)c2n1 [Dipyridamole] | 64.1 (inactive) | 41.1 (active)
C=CC(N)CCC(=O)O (centres undefined) [Vigabatrin] | 84.9 (inactive) | 90.6 (inactive)

SMILES | gametocyte viability (concentration: 1 µM) | gametocyte viability (concentration: 10 µM)
C[C@]12CCC(=O)C=C1C=C[C@@H]1[C@@H]2CC[C@@]2(C)[C@H]1CC[C@@]21CCC(=O)O1 [Canrenone] | 80 (inactive) | 83.7 (inactive)
C#C[C@]1(O)CC[C@H]2[C@@H]3CCC4=C(CCC(=O)C4)[C@H]3CC[C@@]21C [Norethynodrel] | 83.2 (inactive) | 68.7 (inactive)
Cc1cc(C(=O)NNCc2ccccc2)no1 [Isocarboxazid] | 98.7 (inactive) | 85 (inactive)
CCCCC1C(=O)N(c2ccccc2)N(c2ccccc2)C1=O [Phenylbutazone] | 91 (inactive) | 85.4 (inactive)
CC(C)Nc1cccnc1N1CCN(C(=O)c2cc3cc(NS(C)(=O)=O)ccc3[nH]2)CC1 [Delavirdine] | 92.5 (inactive) | 95.8 (inactive)
O=C1CN(/N=C/c2ccc([N+](=O)[O-])o2)C(=O)N1 [Nitrofurantoin] | 83.4 (inactive) | 82.5 (inactive)
COc1cc(C(=O)N2CCOCC2)cc(OC)c1OC [Trimetozine] | 81.7 (inactive) | 80.2 (inactive)
NNc1nncc2ccccc12 [Hydralazine hydrochloride] | 94.8 (inactive) | 12.8 (active)
C=C1/C(=C\C=C2/CCC[C@]3(C)[C@@H]([C@H](C)/C=C/[C@@H](O)C4CC4)CC[C@@H]23)C[C@@H](O)C[C@@H]1O [Calcipotriene] | 79.2 (inactive) | 64.3 (inactive)
O=C1c2cccc(O)c2C(=O)c2c(O)cccc21 [1,8-Dihydroxyanthraquinone] | 82.8 (inactive) | 85.1 (inactive)
CN(C)CCCN1c2ccccc2Sc2ccc(C(F)(F)F)cc21 [Triflupromazine hydrochloride] | 83.7 (inactive) | 81.5 (inactive)
CCOC(=O)NNc1nncc2ccccc12 [Todralazine hydrochloride] | 86.1 (inactive) | 76.5 (inactive)
CCCC1C(=O)N2C(N(C)C)=Nc3ccc(C)cc3N2C1=O (centres undefined) [Azapropazone] | 89.5 (inactive) | 87.5 (inactive)
CCCCCCNC(=O)n1cc(F)c(=O)[nH]c1=O [Carmofur] | 80.2 (inactive) | 76.4 (inactive)
COc1cc(-c2ccc(N=Nc3ccc4c(S(=O)(=O)O)cc(S(=O)(=O)O)c(N)c4c3O)c(OC)c2)ccc1N=Nc1ccc2c(S(=O)(=O)O)cc(S(=O)(=O)O)c(N)c2c1O [Chicago sky blue 6B] | 80.1 (inactive) | 82.1 (inactive)
CC(C)NCC(O)c1ccc(O)c(O)c1 (single isomer, unassigned; (+)) [(+)-Isoproterenol (+)-bitartrate salt] | 100 (inactive) | 97.8 (inactive)
O=C1NCCN1CCN1CCC(c2cn(-c3ccc(F)cc3)c3ccc(Cl)cc23)CC1 [Sertindole] | 97.7 (inactive) | 82.3 (inactive)
Nc1ccc(/N=N/c2ccccc2)c(N)n1 [Phenazopyridine hydrochloride] | 88.3 (inactive) | 48.1 (active)
S=c1[nH]cnc2nc[nH]c12 [Mercaptopurine] | 82.1 (inactive) | 84.9 (inactive)

SMILES | gametocyte viability (concentration: 1 µM) | gametocyte viability (concentration: 10 µM)
CCOC(=O)C1=C[C@]2(CC)CCCN3CCc4c(n1c1ccccc41)[C@@H]32 [Vinpocetine] | 86.2 (inactive) | 87.6 (inactive)
C=C1c2c(Cl)ccc(O)c2C(O)=C2C(=O)[C@]3(O)C(O)=C(C(N)=O)C(=O)[C@@H](N(C)C)[C@@H]3[C@@H](O)[C@H]12.O=C(O)c1cc(S(=O)(=O)O)ccc1O [Meclocycline sulfosalicylate] | 80.9 (inactive) | 83.5 (inactive)
Oc1c(Cl)cc(Cl)c2cccnc12 [Chloroxine] | 83.4 (inactive) | 84.2 (inactive)
CN1CCC(=C2c3ccccc3CC(=O)c3sccc32)CC1 [Ketotifen fumarate] | 79.5 (inactive) | 84.2 (inactive)
CC(C)(Oc1ccc(CCNC(=O)c2ccc(Cl)cc2)cc1)C(=O)O [Bezafibrate] | 98.6 (inactive) | 97 (inactive)
C[C@H]1[C@H](NC(=O)/C(=N\OC(C)(C)C(=O)O)c2csc(N)n2)C(=O)N1S(=O)(=O)O [Aztreonam] | 96.9 (inactive) | 96 (inactive)
Cn1c(=O)c2c(ncn2CC2OCCO2)n(C)c1=O [Doxofylline] | 86.6 (inactive) | 86.7 (inactive)
CC(C)c1nc(CN(C)C(=O)N[C@H](C(=O)N[C@@H](Cc2ccccc2)C[C@H](O)[C@H](Cc2ccccc2)NC(=O)OCc2cncs2)C(C)C)cs1 [Ritonavir] | 66.4 (inactive) | 36.5 (active)
CC[C@@H]1C(=O)OC[C@@H]1Cc1cncn1C [Pilocarpine nitrate] | 98.2 (inactive) | 98 (inactive)
CN(C)CC/C=C1/c2ccccc2COc2ccc(CC(=O)O)cc21 [Olopatadine hydrochloride] | 77.9 (inactive) | 86.5 (inactive)
CC(C)(Sc1cc(C(C)(C)C)c(O)c(C(C)(C)C)c1)Sc1cc(C(C)(C)C)c(O)c(C(C)(C)C)c1 [Probucol] | 84.2 (inactive) | 85.2 (inactive)
CC(C)(C)NC(=O)[C@@H]1CN(Cc2cccnc2)CCN1C[C@@H](O)C[C@@H](Cc1ccccc1)C(=O)N[C@H]1c2ccccc2C[C@H]1O [Indinavir sulfate] | 67 (inactive) | 40 (active)
C[C@]12CC[C@@H]3c4ccc(O)cc4CC[C@H]3[C@@H]1C[C@@H](O)[C@@H]2O [Estriol] | 94.6 (inactive) | 92.2 (inactive)
COCCc1ccc(OCC(O)CNC(C)C)cc1 (racemic) [Metoprolol-(+,-) (+)-tartrate salt] | 94 (inactive) | 94 (inactive)
CCN(CCO)CCCC(C)Nc1ccnc2cc(Cl)ccc12 (centres undefined) [Hydroxychloroquine sulfate] | 83.3 (inactive) | 80.8 (inactive)
CCC(C)(C)C(=O)O[C@H]1C[C@@H](C)C=C2C=C[C@H](C)[C@H](CC[C@@H]3C[C@@H](O)CC(=O)O3)[C@H]21 [Simvastatin] | 80.4 (inactive) | 85.5 (inactive)
CN(Cc1cnc2nc(N)nc(N)c2n1)c1ccc(C(=O)N[C@@H](CCC(=O)O)C(=O)O)cc1 (racemic) [Amethopterin (R,S)] | 80.3 (inactive) | 83.6 (inactive)
CC(C)(C)CC(C)(C)c1ccc(OCCOCC[N+](C)(C)Cc2ccccc2)cc1 [Benzethonium chloride] | 82.1 (inactive) | 9.32 (active)
N=C(N)NCc1cccc(I)c1 [Iobenguane sulfate] | 99.3 (inactive) | 100 (inactive)
